# CYP2C9 inh: blockers of cytochrome P450 2C9 activity – biochemical, luminescence, ADME assay, primary screen; CYP2C9 Supersomes, luciferin-H conversion; P11712; AID 777, 2007; actives 20% (n = 96,000); inhibition, % at 5 µM;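 active = blocking of liver enzyme CYP2C9 beyond about 50% at 5 µM, limit read from the data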
# Target sequence (P11712 whole entry, looked up): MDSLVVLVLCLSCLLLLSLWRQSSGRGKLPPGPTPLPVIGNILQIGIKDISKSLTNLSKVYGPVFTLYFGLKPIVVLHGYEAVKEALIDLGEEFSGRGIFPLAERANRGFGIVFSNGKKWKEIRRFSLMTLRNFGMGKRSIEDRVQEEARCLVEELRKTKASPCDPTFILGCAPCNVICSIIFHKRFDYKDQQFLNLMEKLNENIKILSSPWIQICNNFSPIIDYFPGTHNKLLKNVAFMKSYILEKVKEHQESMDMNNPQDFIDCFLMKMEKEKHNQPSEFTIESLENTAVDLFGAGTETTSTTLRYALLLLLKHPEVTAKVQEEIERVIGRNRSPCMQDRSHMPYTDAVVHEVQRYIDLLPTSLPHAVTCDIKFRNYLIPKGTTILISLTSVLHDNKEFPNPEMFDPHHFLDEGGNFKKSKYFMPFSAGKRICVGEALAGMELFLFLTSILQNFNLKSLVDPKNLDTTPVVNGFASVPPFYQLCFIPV
# CYP2C9 act: human CYP2C9 activators, primary screen, biochemical, luminescence; Cytochrome P450 2C9 (Homo sapiens), P11712; recombinant CYP2C9, luciferin-H conversion; hits give high values; factor 1 = untreated enzyme, 0 = blocked; activation factor at 5 µM; actives 1.4% (n = 96,000);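 active = activation factor of 2 or more for CYP2C9 at a 5 µM dose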;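 note: 0 = sulfaphenazole-blocked wells and 1 = vehicle-only wells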
# sEH activator: soluble epoxide hydrolase activators, primary screen, biochemical, human sEH | purified human sEH enzymatic activity, activator screen | activation, % at 2 µM | actives 0.04% (n = 91,000) | AID 717, 2007; in the data active = activation above about 37%
# CYP2C19 activ: human CYP2C19 activators, primary screen, biochemical, luminescence | activation factor at 5 µM | 96,000 tested, under 10 active | AID 1025, 2008 | recombinant CYP2C19, luciferin-H EGE luminescence; hits give high values; 0 = fully inhibited enzyme, 1 = untreated enzyme;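 active = activation factor of at least 2 at 5 µM in the primary screen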;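 note: 0 = wells with 2.5 mM tranylcypromine and 1 = vehicle-only wells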
# sEH inhibitor: soluble epoxide hydrolase inhibitors, primary screen, biochemical, human sEH; AID 707, 2007; Bifunctional epoxide hydrolase 2 (Homo sapiens), P34913; recombinant human sEH enzymatic activity assay; actives 0.34% (n = 91,000); inhibition, % at 2 µM; in the data active = inhibition above about 80%
# CYP2C19 inh: blockers of cytochrome P450 2C19 activity – biochemical, luminescence, ADME assay, primary screen | CYP2C19 Supersomes, luciferin-H EGE luminescence, 30 min | P33261 | actives 21% (n = 96,000) | AID 778, 2007 | inhibition, % at 5 µM;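 active = CYP2C19 inhibition above a set limit at 5 µM in the primary screen, cut at about 50% in these data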;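 note: plate controls were negative control wells for no effect and 2.5 mM tranylcypromine positive control for full effect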
# * marks the source's active call; other numbers are inactive results; · = not tested or not shown. Rows were chosen to be rich in hits. Some 27% of all compounds tested hit in one or more screens of this group.
SMILES,CYP2C9 inh,CYP2C9 act,sEH activator,CYP2C19 activ,sEH inhibitor,CYP2C19 inh
CN(C)S(=O)(=O)c1cccc(C(=O)Nc2cc(Cl)ccc2O)c1,67*,0.3,-2,0.5,2,49
CCCCSc1nnc(-c2cc(Br)ccc2N)c(=O)[nH]1,48,0.5,1,0.9,2,7
COc1ccc(CN2CCN(S(=O)(=O)c3ccc(F)cc3)CC2)cc1OC,-1,1,·,1,·,-1
CCn1c(=O)c(C2=NS(=O)(=O)c3ccccc3N2)c(O)c2ccccc21,61*,0.4,·,1.2,·,-19
COc1cc(NC(=O)C2CC(=O)NC3=C2C(=O)CCC3)c(OC)cc1Cl (stereo unspecified),19,0.8,-4,0.8,7,17
CCOC(=O)CNC(=O)Cn1cnc2sc(C)c(S(=O)(=O)N3CCC(C)CC3)c2c1=O,·,·,-5,·,3,·
CCOC(=O)c1c(C)nc2c(c1-c1cc(OC)ccc1OC)C(=O)c1ccccc1-2,-8,1.1,8,0.8,-10,22
Cn1c(CN2CCCC2)nc2cc(NS(=O)(=O)c3ccc(Cl)cc3)ccc21,2,1,7,0.8,-4,20
O=c1c(-c2nc3ccccc3s2)cccn1Cc1ccccc1,15,0.9,16,0.9,-13,13
Cc1ccc(C(=O)NCCSC(C)(C)C)cc1,45,0.6,-34,0.3,30,68*
COc1ccc(COC(=O)Nc2cc3c(C(F)(F)F)nn(C)c3s2)cc1,-10,1.1,5,0.5,-3,49
Cc1ccc(C(=O)Nc2nc(=O)n(C(=O)CC(C)C)s2)cc1,84*,0.2,·,0.9,·,8
COC(=O)c1c(C)n(-c2ccc(OC)cc2)c2ccc(O)cc12,67*,0.3,-7,0.2,7,79*
O=C(NCC1COc2ccccc2O1)c1cc2ccccc2o1 (stereo unspecified),·,·,-12,·,14,·
CCN(CC)c1ccc(NC(=O)CC2Oc3ccccc3NC2=O)c(C)c1 (stereo unspecified),-28,1.3,·,0.9,·,6
O=C1c2ccccc2C(Nc2ccc(S(=O)(=O)N3CCOCC3)cc2)N1c1ccccn1 (stereo unspecified),77*,0.2,1,0.7,-2,34
CCOC(=O)N1CCN(C(=O)c2c(O)c3cccc4c3n(c2=O)CC4)CC1,-4,1,4,1,-4,0
COc1ccc(-n2c(C)cc(C(=O)NC3CCCCC3)c2C)cc1,11,0.9,-14,1,16,0
Cc1ccc(C)c(NS(=O)(=O)c2c(C)nn(C)c2C)c1,-1,1,-6,0.8,8,19
CC(C)(C)C1CCc2onc(C(=O)N3CCOCC3)c2C1 (stereo unspecified),-22,1.2,·,0.8,·,16
CC(C)C(NS(=O)(=O)c1cccc2nsnc12)C(=O)N1CCc2ccccc2C1 (stereo unspecified),41,0.6,0,0.8,-3,24
COc1ccc(-c2cc(-c3ccc(OC)cc3)[nH]n2)cc1,24,0.8,-8,0.7,8,26
NC(=O)c1nsnc1-c1ccccc1O,16,0.8,·,1,·,-4
COc1ccc(OC)c(/C=N/NC(=O)CCCC(=O)Nc2cccc(Br)c2)c1,75*,0.2,-5,0.7,6,35
N#Cc1nc(-c2ccccc2)oc1NCCN1CCCCC1,9,0.9,-7,0.6,5,38
SMILES,CYP2C9 inh,CYP2C9 act,sEH activator,CYP2C19 activ,sEH inhibitor,CYP2C19 inh
NS(=O)(=O)c1ccc(CCNC(=O)c2cccnc2)cc1,·,·,-6,·,6,·
Cc1ccc(C2CC(C(F)(F)F)n3nc(C(=O)NCC4CCCO4)cc3N2)cc1 (stereo unspecified),58*,0.4,7,0.5,-7,47
Cc1nn(-c2ccccc2)c2[nH]c(=O)c(CNc3ccc(N4CCOCC4)cc3)cc12,57*,0.4,-7,0.7,7,34
O=c1c2ccccc2ncn1CCCOc1ccccc1[N+](=O)[O-],42,0.6,3,0.5,-4,52*
O=C(c1ccco1)N1CCN(C(=O)c2cnn3c(C(F)(F)F)cc(-c4cccs4)nc23)CC1,16,0.8,9,0.7,-8,30
NS(=O)(=O)c1cccnc1Nc1cccc(C(F)(F)F)c1,78*,0.2,3,0.7,-1,34
O=c1c(-c2ccc(Br)cc2)coc2c(CN3CCOCC3)c(O)ccc12,58*,0.4,5,0.8,-4,19
S=C(Nc1ccc(N2CCOCC2)cc1)Nc1ccc2nc(-c3ccco3)c(-c3ccco3)nc2c1,28,0.7,0,0.7,1,30
CCOC(=O)CCP(=O)(O)C(O)c1ccccc1 (stereo unspecified),-4,1,-9,1.1,11,-15
CCCCC(CC)C(=O)Nc1ccccc1C#N (stereo unspecified),43,0.6,2,0.5,-5,53*
COc1ccc(N(CC(=O)Nc2cc(Cl)ccc2OC)S(=O)(=O)c2c(C)noc2C)cc1,89*,0.1,·,0.1,·,90*
COCC(C)NC(=O)c1noc2c1CCc1cc(OC)ccc1-2 (stereo unspecified),-36,1.4,·,1,·,2
O=C(CSc1nnc(-c2ccccc2)o1)N1CCc2ccccc2C1,12,0.9,-2,0.9,5,13
O=C(NC1CCN(Cc2nnnn2CCc2ccccc2)CC1)c1ccccc1F,16,0.8,-5,1.1,3,-6
CCC(=O)NC1(C(F)(F)F)C(=O)Nc2c1c(=O)n(C)c(=O)n2C (stereo unspecified),58*,0.4,·,0.3,·,72*
C/C(=C\c1ccccc1)CN(C)CCN(C)C,-28,1.3,8,1.1,-10,-10
Clc1cccc(Cl)c1COc1ccccn1,37,0.6,-2,0.5,2,52*
Cc1cccc(C)c1OCc1nnc(SCC(=O)Nc2ccccc2F)o1,59*,0.4,-9,0.9,9,13
CCOC(=O)C1CCCN(C(=O)Cc2c(F)cccc2Cl)C1 (stereo unspecified),43,0.6,10,0.3,-7,67*
CCOC(=O)C1=C(C)NC(SCC(=O)Nc2nc(C)cs2)=C(C#N)C1c1cccs1 (stereo unspecified),96*,0,2,0.1,1,85*
O=C(Nc1cccn(Cc2c(Cl)cccc2Cl)c1=O)c1c(Cl)cccc1Cl,40,0.6,-11,0.8,9,16
Cc1ccccc1NC(NC(=O)c1cccs1)C(Cl)(Cl)Cl (stereo unspecified),96*,0,-15,0,17,99*
Cc1cccc(Cn2c(C(C)O)nc3ccccc32)c1 (stereo unspecified),-1,1,6,0.7,-2,31
O=C(Nc1cc2c3c(c1)C1CCCC1CN3CC1CCCC21)c1ccccc1 (stereo unspecified),81*,0.2,-12,0.9,14,8
